Compound activity as filed in PubChem BioAssay.
IP6K1 inh: Primary qHTS assay for small molecule inhibitors of Inositol hexaphosphate kinase 1 (IP6K1); Inositol hexakisphosphate kinase 1 (Homo sapiens), Q92551; IP6K1 kinase, ADP-Glo luminescence, 2 h; stronger effect = lower value; AID 1645851, 2021; activity change, % (series mostly up to about 58 µM); 0.81% of 140,000 active; in the data active means activity change below about -25%
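ADP-Glo luminescence measures ADP made by human IP6K1 during a 2 h RT reaction with ATP/IP6 (mix at 1.3 mM/130 uM); top library doses 57.5 and 19.1 uM final.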
KDM5B inh: Primary screen for KDM5B Histone Demethylases FDH-coupled qHTS | Lysine-specific demethylase 5B (Homo sapiens), Q9UGL1 | KDM5B demethylase, FDH-coupled NADH fluorescence (FDH is formaldehyde dehydrogenase) | Potency, µM (series often up to 57.7 µM), hits mostly inhibitors | 2.6% of 220,000 active; active means well fitted inhibition curve with a large enough effect; inconclusive means small, poorly fitted or top-dose-only effect; inactive means no such curve, though single readings can be large or run the other way; further: nearly all actives have a fitted effect of over 70% in size
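KDM5BΔAP (200 nM final) in 50 mM HEPES pH 7.5, 0.01% Tween-20 was preincubated 10 min at RT with compound over a concentration range. Substrate mix (H3K4me3 12.5 µM, α-KG 25 µM, Fe²⁺, ascorbate, NAD⁺, FDH) was added, and NADH fluorescence change over 30 min gave dose-response curves.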
Large screens that a line does not name were inactive. This is a sample that favours compounds with a hit; in the whole collection about 2.8% have one here.

Cn1c2c(c3ccccc31)CC=C1C[C@@H](O)CC[C@@]12C	none (no result: KDM5B inh)
O=C(N[C@H](C1CCNCC1)C1CC(O)C1)c1cccc(=O)[nH]1 (some centres not stated)	KDM5B inh 22.4µM
COCc1ccc2c(c1)c(OC(C)(C)C(=O)NCc1cnccn1)nn2CCC(C)C	none
O=C(NCCCc1ccccc1)C1CCCN(Cc2cccc(-c3ccsc3)c2)C1 (configuration not stated)	none (no result: KDM5B inh)
O=C(NCc1cccnc1)C1CCN(c2ccnc3ccnn23)CC1	none (no result: KDM5B inh)
COCCNC(=O)c1noc(-c2ccc[nH]c2=O)n1	KDM5B inh 28µM
c1cncc(-c2ccnc(NCCCn3nccc3C3CC3)n2)c1	KDM5B inh 28.2µM
O=C(NCc1ccccc1)c1ccccc1OC1CN(Cc2cccc(C(F)(F)F)c2)C1	none (no result: KDM5B inh)
COc1ccc(CC(=O)Nc2cc(-c3ccncc3)nn2-c2ccccc2)cc1	none (no result: KDM5B inh)
COc1ccc(NC(=O)c2c(NC(=O)CCC(=O)O)sc3c2CCC(C(C)(C)C)C3)cc1 (configuration not stated)	none (no result: IP6K1 inh)
Cc1cc(N2CCOCC2)nc2ccc(NC(=O)NC(C)C)cc12	none (no result: IP6K1 inh)
CCOC(=O)c1cc(C#N)c(N2CCC(C(=O)NS(=O)(=O)Cc3ccccc3)CC2)nc1C	none (no result: KDM5B inh)
O=C(NCc1cccnc1)c1cn2cc(-c3ccccc3)sc2n1	none (no result: KDM5B inh)
CCN1CCN(C(=O)c2ccc3nnc(-c4ccccc4OC)n3c2)CC1	none (no result: KDM5B inh)
Nc1ccc(OC2CCCC2)c(Cl)c1	none (no result: IP6K1 inh)
CNC(=O)c1ccc2ccnn2c1	KDM5B inh 35.5µM
O=C(c1ccc(C(F)(F)F)cc1)N1CCCC(C(=O)N2CCCC(c3nc4ccncc4[nH]3)C2)C1 (configuration not stated)	none (no result: KDM5B inh)
COc1ccc(C(=O)N[C@@H]2CN(c3ncccn3)C[C@H]2CN(C)C)c(OC)c1	KDM5B inh 25µM
CN(C)C(=O)NC1CCN(c2nc3ncccc3o2)C1 (configuration not stated)	none (no result: KDM5B inh)
COc1ccccc1-c1ccc(CN2CCC(NC(=O)C3CCCC3)C2)cc1 (configuration not stated)	none (no result: KDM5B inh)
CCn1c(CO)nnc1C1CC(NC(=O)c2nc(-c3ccccc3)[nH]c2C)C1 (configuration not stated)	none
CCC(=O)N1CCc2c(sc3ncnc(Nc4ccccc4)c23)C1	KDM5B inh inconclusive
CCn1cnnc1CC1CCN(C(=O)c2cc(-c3ccc(C)c(C)c3)nc3ccccc23)CC1	KDM5B inh 28µM
CC(C)NC(=O)c1ccc(-c2ccc(N3CCCCC3)nc2)cc1	KDM5B inh inconclusive
COc1cccc(-c2ccc(C(=O)NCCNC(=O)c3ccccc3)cc2)c1	none (no result: KDM5B inh)
O=C(C[C@@H]1CCNC[C@@H]1Cc1cc(-c2ccccc2)on1)N1CCc2ccccc2C1	KDM5B inh inconclusive
C=CCn1cc2c3c(cccc31)[C@H](CC(C)C)N[C@H](C(=O)N1CCN(C)CC1)C2	KDM5B inh 22.4µM
O=C(NCC1CC1)c1noc(-c2ccc[nH]c2=O)n1	none
O=c1c2nc(-c3ccoc3)ccc2ncn1-c1ccc(F)cc1F	KDM5B inh inconclusive
COc1ccccc1-c1nc(-c2nnn3c2COC(c2ccc(C)cc2)C3)no1 (configuration not stated)	KDM5B inh 12.6µM
CC(C)(C)OC(=O)N1CCC(NC(=O)c2nc(-c3ccccc3)c3ccccn23)CC1	KDM5B inh 79.4µM
COc1ccc(C(=O)NCc2nnc3ccc(-c4ccc(F)cc4)nn23)c(OC)c1	KDM5B inh inconclusive
CC(C)c1noc(CN(C)C(=O)c2cc(-c3cnn(C)c3)nc3ccccc23)n1	KDM5B inh 28µM
CC(C)(C)NS(=O)(=O)c1ccccc1-c1nc(N)nc2c1CCC2	KDM5B inh 22µM
O=C(N[C@H]1CCN2C(=O)c3cc(-c4ccccc4)ccc3NC(=O)[C@H]12)c1cccs1	none
COc1ccc(CNC(=O)C2CCCN2Cc2ccc(-c3cccc(OC)c3)cc2)cc1 (configuration not stated)	none (no result: KDM5B inh)
O=C1CCN(CC(O)Cc2ccccc2)c2ccccc2CN1CC1CC1 (configuration not stated)	none (no result: KDM5B inh)
CC(C)NC(=O)[C@H]1CN(Cc2ccccc2)C[C@H]1C(=O)O	none (no result: KDM5B inh)
CCc1cccc(NC(=O)N2CCc3nc4cc(-c5ccc(OC)cc5)[nH]n4c(=O)c3C2)c1	KDM5B inh inconclusive
COc1ccc(F)cc1-c1ccc(CN2CCCCC2C(=O)NC(C)CCc2ccccc2)cc1 (configuration not stated)	none (no result: KDM5B inh)
O=S(=O)(c1ccc(-c2cnc(C3CC3)o2)cc1)N1CCN(c2cccc(Cl)c2)CC1	none
O=C(NC1C2CC3CC(C2)CC1C3)c1cc(-c2ccncc2)nc2ccc(Br)cc12 (configuration not stated)	none (no result: IP6K1 inh)
O=C(Cn1cnnn1)N1CCc2onc(-c3cccc4ccccc34)c2C1	KDM5B inh 31.6µM
CCc1cc2c(N)c(C(=O)c3ccccc3)sc2nc1C	none (no result: IP6K1 inh)
O=C(NCc1cccs1)c1nc2sccn2c1-c1ccncc1	none (no result: KDM5B inh)
COc1ccc(-c2cc(-c3c(C)noc3C)c3cncn3c2)cn1	KDM5B inh inconclusive
O=C(NC1CCCCC1)c1ccc2nnc(-c3ccc(F)cc3)n2c1	none (no result: KDM5B inh)
CNc1nccnc1-c1ccccc1S(=O)(=O)NC(C)(C)C	KDM5B inh 28µM
CC(C)(C)c1nc(C(=O)NCc2cccnc2)n2ccncc12	KDM5B inh 100µM
Cc1cccc(N2Cc3c(NCCCc4ccccc4)ncnc3N(C)CC2=O)c1	none (no result: KDM5B inh)
CN1C(=O)CC[C@H]1c1cccnc1	none (no result: KDM5B inh)
O=C(NCCC1CCN(C(=O)Nc2cc(F)cc(F)c2)CC1)c1ccc(F)cc1	none
CCOc1ccccc1CNC(=O)c1cc2cn(C(C)C)cc2s1	KDM5B inh inconclusive
Cc1nn(C(=O)CCCC(=O)N2CCC(Cc3nncn3C(C)C)CC2)c2ccccc12	none
C=CCn1cc2c3c(cccc31)[C@H](CC(C)C)N[C@H](C(=O)N1CCOCC1)C2	KDM5B inh 31.6µM
CN(Cc1cccc(N2CCN([S+](=O)([O-])c3cccc4ccccc34)CC2)c1F)[S+](C)(=O)[O-]	none (no result: KDM5B inh)
O=C(O)C1CCc2nnc(C3CCCN([S+](=O)([O-])c4ccccc4)C3)n21 (configuration not stated)	KDM5B inh 56µM
CC(C)n1cc(-c2cc(C(=O)N3CCC(C)(C)C3)c3ccc(F)cc3n2)cn1	KDM5B inh 32µM
